# From PubChem
# BAZ2B block: inhibitors of human BAZ2B bromodomain; Q9UIF8; AlphaScreen BAZ2B-H3K14Ac peptide displacement; Potency, µM (highest dose often 114 µM), most hits filed as inhibitors; 360,000 compounds, 4.4% hits; AID 504333; also: nearly all actives have a fitted effect of over 60% in size
#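 Inhibition is scored as reduced AlphaScreen emission. The BAZ2B/b-H3(5-23)K14Ac complex (50 nM each) in PBS pH 7.4, 0.01% Tween-20 meets compound (up to 110 uM) for 30 min at RT before bead addition.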
# Sfp inh: inhibitors of Bacillus subtilis Sfp phosphopantetheinyl transferase. Q9F4F7. Biochemical Sfp PPTase activity, qHTS. Potency, µM, hits mostly inhibitors. 310,000 compounds, 3.5% hits. AID 1490;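 also: the enzyme is Sfp with the accession as filed and its product quenches rhodamine fluorescence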
#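 With Hepes-Na pH 7.6 buffer containing 10 mM MgCl2, Sfp (15 nM) modified BHQ-2-YbbR (12.5 uM) using rhodamine-CoA (5 uM). Two reads 30 minutes apart at 525/598 nm yielded each well's rate.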
# L3MBTL1 inh: L3MBTL1 (human) inhibition; Q9Y468; AlphaScreen L3MBTL1–H3K9me1 peptide binding; Potency, µM (top dose mostly 57.1 µM), usual class: inhibitors; 230,000 compounds, 0.66% hits; AID 485360; also: nearly all actives have a fitted effect of over 60% in size
#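 Read-out is AlphaScreen signal from streptavidin donor and nickel chelate acceptor beads (10 ug/mL final each) bridging L3MBTL1 (50 nM) and biotinylated K9-monomethylated H3(1-15) peptide (75 nM), after 30 min compound exposure at room temperature.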
# JMJD2A Tudor: blocks the human JMJD2A Tudor domain; O75164; AlphaScreen JMJD2A-Tudor / H3K4me3 peptide binding; Potency, µM (titrated, usually from 114 µM), hits mostly inhibitors; 390,000 compounds, 4.4% hits; AID 504339; also: nearly all actives have a fitted effect of over 50% in size
# Target sequence (O75164 whole entry, looked up, the tested form may be a part): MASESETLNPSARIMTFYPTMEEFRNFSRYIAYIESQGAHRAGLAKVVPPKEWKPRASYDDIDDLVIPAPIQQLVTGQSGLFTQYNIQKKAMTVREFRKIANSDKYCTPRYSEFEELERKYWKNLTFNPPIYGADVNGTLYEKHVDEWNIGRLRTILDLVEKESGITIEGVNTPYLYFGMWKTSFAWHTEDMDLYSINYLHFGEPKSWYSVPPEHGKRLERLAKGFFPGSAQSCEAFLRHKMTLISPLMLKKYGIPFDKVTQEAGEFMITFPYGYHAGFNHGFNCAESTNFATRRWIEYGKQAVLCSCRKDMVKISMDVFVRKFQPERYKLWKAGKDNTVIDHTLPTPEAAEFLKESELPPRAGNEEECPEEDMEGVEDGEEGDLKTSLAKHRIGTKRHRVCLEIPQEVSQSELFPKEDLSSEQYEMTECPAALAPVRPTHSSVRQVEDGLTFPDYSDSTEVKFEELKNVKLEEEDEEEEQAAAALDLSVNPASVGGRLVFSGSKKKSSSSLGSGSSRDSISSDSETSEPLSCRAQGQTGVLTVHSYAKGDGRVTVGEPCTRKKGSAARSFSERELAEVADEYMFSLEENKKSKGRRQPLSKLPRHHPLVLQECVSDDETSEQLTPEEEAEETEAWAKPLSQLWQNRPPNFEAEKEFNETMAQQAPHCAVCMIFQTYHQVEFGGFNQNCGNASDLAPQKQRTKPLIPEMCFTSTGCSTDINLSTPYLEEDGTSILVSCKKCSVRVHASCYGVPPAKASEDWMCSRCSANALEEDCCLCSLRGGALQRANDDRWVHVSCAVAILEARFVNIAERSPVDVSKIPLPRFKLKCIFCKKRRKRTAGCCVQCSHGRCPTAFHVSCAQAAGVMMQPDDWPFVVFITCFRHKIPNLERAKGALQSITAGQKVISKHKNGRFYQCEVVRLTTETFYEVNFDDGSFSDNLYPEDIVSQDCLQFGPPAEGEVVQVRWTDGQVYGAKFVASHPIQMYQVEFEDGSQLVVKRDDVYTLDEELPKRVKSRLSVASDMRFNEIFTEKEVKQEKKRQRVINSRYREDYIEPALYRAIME
# HP1b chromo inh: inhibitors of HP1-beta chromodomain binding to methylated histone tails | P83916 | AlphaScreen HP1-beta / biotin-H3K9me3 peptide binding | Potency, µM (doses to about 114 µM), hits mostly inhibitors | 390,000 compounds, 0.56% hits | AID 540317; also: nearly all actives have a fitted effect of over 70% in size
#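 HP1-beta protein (50 nM final) preincubated 30 min at room temperature with biotinylated H3(1-18)K9me3 peptide (50 nM) in PBS pH 7.4, 0.01% Tween-20, then compound added for 30 min. AlphaScreen streptavidin donor/nickel chelate acceptor beads (10 ug/mL final), 30 min dark, luminescence read.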
# G9a block: G9a (human) methyltransferase inhibition. 350,000 compounds, 8.8% hits. Potency, µM (top dose mostly 102 µM), most hits filed as inhibitors. AID 504332. G9a H3K9 monomethylation, AlphaScreen, 2 h; also: nearly all actives have a fitted effect of over 75% in size
#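 Signal arises when biotinylated H3K9 peptide, once monomethylated, bridges streptavidin donor and antibody-captured acceptor beads. Enzyme at 20 nM was preincubated 15 min with test compounds; peptide 500 nM and SAM 20 uM then reacted for 2 h.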
# A number is an active result; i = inactive; ? = inconclusive; nt = no result shown; [ ] = dose if it differs, or a comment. The list is not random: actives were taken first. Their share in the collection is about 12%. Calls follow the shape of the dose curve; as a rule, active = well fitted curve in the direction sought with a large enough effect; inconclusive = small, poorly fitted or top-dose-only effect, or another doubt; inactive = no such curve, though single readings can be large; an effect the other way counts as inactive or inconclusive.
SMILES,BAZ2B block,Sfp inh,L3MBTL1 inh,JMJD2A Tudor,HP1b chromo inh,G9a block
Cc1ccc(C(=O)Nc2ccccc2C(=O)O)cc1S(=O)(=O)NC1CCCCC1,56.2µM,i,nt,i,i,70.8µM
O=C(CCc1nc2ccccc2c(=O)[nH]1)NCC(=O)Nc1ccc(F)c(F)c1,i,nt,i,i,i,i
Cc1ccc(NC(=O)CN2C(=O)C(c3ccc(C)cc3)=NC23CCCCCC3)cc1,i,nt,nt,i,i,i
CN(Cc1ccccc1)Cc1c(O)ccc2ccccc12,79µM,i,i,4µM,?,8.9µM
Cc1ccc(-c2nc(C#N)c(NCc3ccco3)o2)cc1,i,i,i[11.4 µM],i,i,i
COc1ccc(O[C@H]2C=C[C@@H](c3ccccc3)O[C@H]2COC(=O)CC/C(C)=N\O[C@@H](C)CN2CCCc3nc(C)c(C)cc32)cc1,nt,i,nt,nt,nt,nt
CCc1nn2c(=O)cc(COC(=O)C3CCCCC3)nc2s1,i,nt,nt,i,i,i
O=C(O)c1cccc(NC2=Nc3cccc4cccc2c34)c1,i,i,i,i,i,?
Cc1ccc(C2C=C(c3ccccc3)Nc3nc(NS(=O)(=O)c4ccccc4)nn32)cc1 (stereo not given),i,nt,nt,i,i,14µM
COc1ccc(-c2cc(-c3ccccc3)no2)cc1,i,nt,i,i,i,i[2.33 µM]
COc1cc(/C=N/n2c(C3CCCCC3)n[nH]c2=S)cc(Br)c1O,i,i,nt,13µM,i,25µM
O=[N+]([O-])c1ccc(OCCCCN2CCCCC2)cc1,i,i,i,i,i,?
CCOC(=O)c1cc2nc(-c3ccccc3)cc(C)n2n1,i,i,i,i,i,44.7µM
Cc1ccc(OCCSc2nc3ccccc3n2CC(=O)N2CCCCC2)cc1C,i,nt,nt,i,i,13µM
COc1cc(C(=O)NC(=S)N2CCN(C)CC2)cc(OC)c1OC,nt,nt,i,i,i,nt
CCOP(=O)(O)c1ccccc1OCCOc1ccccc1P(=O)(O)OCC,?,i,nt,i,i,45µM
Cc1nc(C)c(C(=O)NNS(=O)(=O)c2ccc([N+](=O)[O-])cc2)s1,i,i,i,2µM,i,7.9µM
COCCCNc1nc2c(S(=O)(=O)c3ccccc3)nnn2c2ccc(Cl)cc12,i,nt,nt,i,i,i
O=C(/C=C/c1ccco1)NC(=S)Nc1ccc(O)c(-c2nc3ccccc3s2)c1,i,i,?,?,i,40µM
Nc1nc(NC(=O)CCC(=O)O)nn1-c1ccccc1,50µM,i,nt,22µM,i,nt
Cc1ccc(CNC(=O)Cn2ccn(-c3cccc(Cl)c3)c(=O)c2=O)cc1,i,nt,nt,i,i,i
CC(C)[C@@H](N)C(=O)O,nt,i,nt,nt,nt,i
O=c1c(-c2cccs2)nc2cnc(N3CCNCC3)nc2n1-c1ccccc1,nt,i,nt,nt,nt,i[12.7 µM]
CC(C)(C)c1cccc(Oc2nn[nH]n2)c1,i,i,i,i,i,79µM
CCC(C)NCCCCOc1ccc(Br)cc1 (stereo not given),?,i,i,1.58µM,?,8.91µM
SMILES,BAZ2B block,Sfp inh,L3MBTL1 inh,JMJD2A Tudor,HP1b chromo inh,G9a block
CC(=O)c1ccc(N2CCN(CC(O)COC(c3ccccc3)c3ccccc3)CC2)cc1 (stereo not given),17.8µM,?,nt,10µM,22.4µM,20µM
C=CCOc1ccc(/C=C2\SC(=Nc3cccnc3)NC2=O)cc1,i,i,i,i,i,nt
O=C(c1ccc([N+](=O)[O-])o1)N1CCOCC1,i,i,i,i,i,i
O=C(O)c1ccn[nH]1,nt,nt,nt,45µM,i,nt
O=C1N[C@@H](Cc2c[nH]c3ccccc23)C(=O)N[C@H]1Cc1c[nH]c2ccccc12,nt,i,nt,nt,nt,nt
Cc1cccc(-c2nc(CN3CCCC(C(=O)NCCc4ccc(Cl)cc4)C3)c(C)o2)c1 (stereo not given),56µM,nt,nt,?,i,?
Cc1nn(-c2ccccc2)c(OC(=O)C(C)C)c1Sc1ccccc1,i,nt,nt,?,i,1.58µM
Cc1oc(-c2cccc(Cl)c2)nc1CN1CCC(C(=O)N2CCN(c3ccccc3F)CC2)CC1,i,i,i,?,i,?
Cc1ccc(-c2n[nH]c(=S)n2/N=C/c2cccn2C)cc1,i,i,i,22µM,i,1.1µM
Cc1cc(C)n(CC(=O)NC2C(=O)N3C(C(=O)O)=C(CSc4nnc(C)s4)CSC23)n1 (stereo not given),70.8µM,56.2µM,nt,25.1µM,i,39.8µM
CCN1CCCC1CNC(=O)c1ccc(Sc2ccccc2Cl)c([N+](=O)[O-])c1 (stereo not given),28.2µM,i,nt,?,i,i
COc1ccc(C(=O)Cc2cc(OC)c(OC)cc2[N+](=O)[O-])cc1,i,i,i,i,i,i
Cc1cc2c(s1)c1cnn(Cc3c(F)ccc(C)c3Cl)c(=O)c1n2C,nt,nt,nt,i,nt,nt
Cc1ccc2c(c1)N/C(=C(\C=C(/Cl)[N+](=O)[O-])[N+](=O)[O-])N2,i,35µM,i,nt,nt,22µM
Cc1[nH]n(C(N)=S)c(=O)c1N=Nc1ccccc1C(F)(F)F,i,?,nt,?,i,?
CCN(CC)CC(O)Cn1c(C)c(-c2ccccc2)c2cc([N+](=O)[O-])ccc21 (stereo not given),?,i,nt,?,i,44.7µM
CCN(CC)P(=O)(Nc1cccc(C(F)(F)F)c1)c1ccc(N(C)C)cc1NC(=O)c1ccco1 (stereo not given),?,i,nt,?,i,31.6µM
C/C(=N\NC1=NCCN1)c1ccc(Cl)cc1,i,i,i,i,i,i
NC(=O)c1ccccc1NC(=S)NC(=O)CCc1ccccc1,i,28µM,i,79µM,?,4.5µM
COc1ccccc1CNc1ncnc2c1nnn2C,i,nt,nt,i,i,i
COc1cccc(OCc2nc3ccccc3n2Cc2ccccc2C)c1,i,nt,nt,i,i,i
COc1ccc(Nc2nc(C)nc(N)c2S(=O)(=O)c2ccccc2)cc1,i,nt,nt,i,i,i
COc1cccc(C2c3cc4c(cc3OC(NNC(N)=O)C2C)OCO4)c1O (stereo not given),nt,nt,nt,?,i,nt
COc1ccc(-n2ncc3c(NC4CCCC4)ncnc32)cc1,i,nt,nt,i,i,i
O=C(O)c1ccccc1C(=O)NNc1ccc(Cl)cc1Cl,i,i,i,i,i,2.8µM
CCNC(=O)CCC(N)C(=O)O (stereo not given),nt,i,nt,nt,nt,nt
